The source made the active and inactive calls. Unless noted, the rule behind the calls is not given here.
How the values were obtained:
[1] = system: Wnt5a (protein binding on small-molecule microarray); assay: Wnt5a binders on small-molecule microarray, primary screen, biophysical, 635/667 nm fluorescence (AID 1142); conditions: 635 nm fluorescence, higher = more signal;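 note: fluorescence read at 667 nm with signal to noise per printed feature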
[2] = cell viability in Huh7 cells, primary screen, cytotoxicity control for HCV replication inhibitor project, CellTiter-Glo luminescence, basal, 48 h (AID 1143); conditions: Huh7 HCV replicon, higher = more signal, called active from +8 up or from −8 down;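 note: Huh7 hepatoma cells carrying a hepatitis C replication reporter with no stimulus; test concentration not given here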
[3] = P. aeruginosa biofilm formation inhibitors, primary screen, PAO1 strain, BacTiter-Glo luminescence, LB-PBS (AID 1144); conditions: 12 h, higher = more signal
[4] = CREB reporter modulators without forskolin, primary screen, cell-based, PC12, CRE-LacZ reporter, unstimulated (AID 1145); conditions: no forskolin, luminescence, 4.5 h, higher = more signal, called active from +8 up or from −8 down
[5] = CREB reporter modulators under forskolin, primary screen, cell-based, PC12, CRE-LacZ reporter, forskolin-stimulated (AID 1146); conditions: luminescence, 4.5 h, higher = more signal, called active from +8 up or from −8 down;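 note: PC12 cells with 6xCRE LacZ reporter stimulated by forskolin 10 µM; beta-galactosidase reporter signal reflecting CREB driven transcription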
[6] = target: Streptavidin (Streptomyces avidinii) (UniProt P22629); assay: streptavidin binders on small-molecule microarray, primary screen, artefact control for SMM compound annotation, biophysical, 635/667 nm fluorescence (AID 1147); conditions: streptavidin binding, higher = more signal;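 note: signal reflects streptavidin binding to arrayed compounds as a control protein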
[7] = small-molecule binders of probe aInhba, primary screen, biochemical, small-molecule microarray, 635/667 nm fluorescence (AID 1148); conditions: higher = more signal;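 note: score merges 667nm spot fluorescence with signal-to-noise for antibody binding to printed compounds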
Torsin-1A (Homo sapiens) [8] = target: Torsin-1A (Homo sapiens) (UniProt O14656); assay: torsin A binders from cell lysate, primary screen, small-molecule microarray, wild-type, 635/667 nm (AID 1149); conditions: COS7 hTOR1A-WT lysate, 635 nm fluorescence, higher = more signal
Torsin-1A (Homo sapiens) [9] = target: Torsin-1A (Homo sapiens) (UniProt O14656); assay: small-molecule binders of mutant TOR1A in lysate, primary screen, cell lysate, small-molecule microarray, COS7 lysate, 635/667 nm fluorescence (AID 1150); conditions: COS7 hTOR1A mutant lysate, 635 nm fluorescence, higher = more signal;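 note: score pools 667 nm emission and signal to noise measuring lysate protein binding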
[10] = system: Sonic hedgehog protein (Shh); assay: small-molecule binders of Shh protein, primary screen, biochemical, small-molecule microarray, 635/667 nm fluorescence (AID 1151); conditions: small-molecule microarray binding, 635 nm fluorescence; higher = more signal;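 note: Shh protein binding to compounds spotted on small-molecule microarray slides; score combines spot fluorescence intensity with signal-to-noise across triplicate slides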
[11] = E. coli DRC41 culture turbidity changes, primary screen, E. coli filamentation inducer project, strain DRC41, OD650, 48 h (AID 1152);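 note: E. coli MC1000 strain DRC41 lacking acrAB efflux pump and sulA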; conditions: E. coli DRC41 (acrAB sulA), higher = more signal, called active from +8 up or from −8 down
[12] = small-molecule binders of probe aLefty1, primary screen, biochemical, small-molecule microarray, 635/667 nm fluorescence (AID 1153); conditions: higher = more signal;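 note: score merges spot fluorescence with signal-to-noise ratio from the scanned slide images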
[13] = PSAC antagonists in infected red cells, primary screen, cell-based, P. falciparum Indochina, OD700, 1 h (AID 1154); conditions: P. falciparum Indochina infected RBC osmotic lysis, higher = more signal, called active from +8 up or from −8 down
[14] = PSAC antagonists in infected red cells, primary screen, cell-based, P. falciparum Indochina, OD700, 2 h (AID 1155);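 note: lysis reports solute entry through the parasite surface anion channel PSAC; channel blockers reduce lysis of infected cells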; conditions: P. falciparum Indochina infected erythrocytes, osmotic lysis OD700; higher = more signal, called active from +8 up or from −8 down
[15] = osmotic lysis modulators in infected erythrocytes, primary screen, PSAC antagonist project, cell-based, P. falciparum Indochina, OD700, 3 h (AID 1156); conditions: higher = more signal, called active from +8 up or from −8 down
[16] = PSAC antagonists in infected red cells, primary screen, cell-based, P. falciparum Indochina, OD700, 18 h (AID 1157); conditions: P. falciparum Indochina infected erythrocytes, osmotic lysis OD700, 18 h; higher = more signal, called active from +8 up or from −8 down
[17] = modulators of S6 phosphorylation in cells, primary screen, cell-based, A549, cytoblot, luminescence, serum-stimulated (AID 1158); conditions: A549 phospho-S6 cytoblot, 5 h, higher = more signal;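 note: serum-stimulated A549 lung adenocarcinoma cells; signal is phosphorylated S6 detected by cytoblot immunostaining with HRP secondary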
[18] = target: NADPH oxidase 2 (Homo sapiens) (UniProt P04839); assay: NOX2-dependent H2O2 signal modulators, primary screen, NOX inhibitor project, cell-based, HEK293-NOX2, PMA-stimulated, Amplex Red fluorescence (AID 1159); conditions: 45 min, higher = more signal, called active from +8 up or from −8 down; note: test concentration not given here
[19] = target: NADPH oxidase 4 (Homo sapiens) (UniProt Q9NPH5); assay: NOX4-dependent H2O2 signal modulators, primary screen, NOX inhibitor project, cell-based, HEK293-NOX4, tetracycline-induced, Amplex Red fluorescence (AID 1160); conditions: 45 min, higher = more signal, called active from +8 up or from −8 down
[20] = target: NADPH oxidase 5 (Homo sapiens) (UniProt Q96PH1); assay: NOX5-dependent H2O2 signal modulators, primary screen, NOX inhibitor project, cell-based, HEK293-NOX5, Amplex Red fluorescence (AID 1161); conditions: HEK293-NOX5, ionomycin, 45 min, higher = more signal
Sequence of NADPH oxidase 5 (Homo sapiens) (Q96PH1 whole entry, looked up): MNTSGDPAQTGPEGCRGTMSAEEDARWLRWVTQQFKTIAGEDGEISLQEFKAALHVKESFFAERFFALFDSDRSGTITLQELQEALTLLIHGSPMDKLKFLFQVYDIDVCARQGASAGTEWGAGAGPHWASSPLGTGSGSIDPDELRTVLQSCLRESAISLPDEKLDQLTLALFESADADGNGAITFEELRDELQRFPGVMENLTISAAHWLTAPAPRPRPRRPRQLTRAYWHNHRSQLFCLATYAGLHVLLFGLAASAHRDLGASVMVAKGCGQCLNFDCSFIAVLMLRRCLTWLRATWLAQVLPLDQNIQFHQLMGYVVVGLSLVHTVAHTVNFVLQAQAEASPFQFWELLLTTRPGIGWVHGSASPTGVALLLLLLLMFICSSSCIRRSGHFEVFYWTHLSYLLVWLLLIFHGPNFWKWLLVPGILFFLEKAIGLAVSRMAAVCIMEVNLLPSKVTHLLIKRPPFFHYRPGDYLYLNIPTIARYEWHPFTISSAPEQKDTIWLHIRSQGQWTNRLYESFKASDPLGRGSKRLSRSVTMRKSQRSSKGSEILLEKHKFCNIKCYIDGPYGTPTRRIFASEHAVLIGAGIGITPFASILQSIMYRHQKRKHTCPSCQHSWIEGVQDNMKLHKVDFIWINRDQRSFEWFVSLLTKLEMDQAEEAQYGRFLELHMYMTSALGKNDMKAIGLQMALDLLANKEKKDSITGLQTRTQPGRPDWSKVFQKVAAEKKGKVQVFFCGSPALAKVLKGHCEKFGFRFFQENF

Sequence of Torsin-1A (Homo sapiens) (O14656 whole entry, looked up): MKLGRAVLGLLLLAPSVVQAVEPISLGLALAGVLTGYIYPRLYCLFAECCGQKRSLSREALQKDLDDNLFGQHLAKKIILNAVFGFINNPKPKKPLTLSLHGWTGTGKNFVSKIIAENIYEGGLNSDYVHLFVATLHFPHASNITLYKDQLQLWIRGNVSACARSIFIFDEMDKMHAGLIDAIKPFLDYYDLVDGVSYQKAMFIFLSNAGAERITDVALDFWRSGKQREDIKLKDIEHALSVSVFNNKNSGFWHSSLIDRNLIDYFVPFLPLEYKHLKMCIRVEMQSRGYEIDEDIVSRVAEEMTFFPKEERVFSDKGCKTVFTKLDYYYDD
Sequence of NADPH oxidase 2 (Homo sapiens) (P04839 whole entry, looked up): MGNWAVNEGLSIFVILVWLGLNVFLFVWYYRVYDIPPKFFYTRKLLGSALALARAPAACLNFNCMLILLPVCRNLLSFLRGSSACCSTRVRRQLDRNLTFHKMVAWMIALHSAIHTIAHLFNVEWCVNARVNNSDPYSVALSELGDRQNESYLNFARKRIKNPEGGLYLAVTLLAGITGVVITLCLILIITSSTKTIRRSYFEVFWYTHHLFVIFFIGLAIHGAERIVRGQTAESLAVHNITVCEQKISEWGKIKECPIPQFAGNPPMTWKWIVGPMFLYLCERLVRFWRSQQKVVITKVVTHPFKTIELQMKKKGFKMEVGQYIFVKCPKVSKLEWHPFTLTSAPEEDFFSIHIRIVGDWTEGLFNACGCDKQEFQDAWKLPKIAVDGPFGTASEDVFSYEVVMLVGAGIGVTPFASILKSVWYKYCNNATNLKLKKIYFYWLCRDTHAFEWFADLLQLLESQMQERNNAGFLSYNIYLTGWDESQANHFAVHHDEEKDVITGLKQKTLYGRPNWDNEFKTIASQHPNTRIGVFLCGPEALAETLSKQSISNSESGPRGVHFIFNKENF
Sequence of NADPH oxidase 4 (Homo sapiens) (Q9NPH5 whole entry, looked up): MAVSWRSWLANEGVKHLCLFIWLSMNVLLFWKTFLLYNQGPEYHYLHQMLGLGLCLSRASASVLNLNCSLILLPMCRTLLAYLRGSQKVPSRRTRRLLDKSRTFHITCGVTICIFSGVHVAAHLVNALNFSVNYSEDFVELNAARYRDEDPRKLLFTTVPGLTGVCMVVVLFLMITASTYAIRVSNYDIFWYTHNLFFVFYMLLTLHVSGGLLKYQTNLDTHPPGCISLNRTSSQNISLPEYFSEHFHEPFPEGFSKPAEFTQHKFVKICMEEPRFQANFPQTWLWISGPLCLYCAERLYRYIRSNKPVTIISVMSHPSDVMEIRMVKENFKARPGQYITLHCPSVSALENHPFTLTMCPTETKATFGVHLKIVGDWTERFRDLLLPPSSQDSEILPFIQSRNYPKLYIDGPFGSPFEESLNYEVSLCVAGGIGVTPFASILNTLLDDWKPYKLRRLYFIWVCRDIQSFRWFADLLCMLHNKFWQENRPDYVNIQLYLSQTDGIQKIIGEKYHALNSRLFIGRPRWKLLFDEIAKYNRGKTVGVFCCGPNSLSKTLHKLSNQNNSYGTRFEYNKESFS
Sequence of Streptavidin (Streptomyces avidinii) (P22629 whole entry, looked up): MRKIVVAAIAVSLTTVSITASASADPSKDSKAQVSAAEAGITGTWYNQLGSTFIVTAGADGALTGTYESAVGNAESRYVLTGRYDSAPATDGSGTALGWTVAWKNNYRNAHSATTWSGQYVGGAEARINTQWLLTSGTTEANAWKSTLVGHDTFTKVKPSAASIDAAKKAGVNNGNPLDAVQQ

SMILES	composite z-score [1]	z-score [2]	z-score [3]	z-score [4]	z-score [5]	composite z-score [6]	composite z-score [7]	composite z-score (Torsin-1A (Homo sapiens) [8])	composite z-score (Torsin-1A (Homo sapiens) [9])	composite z-score [10]	z-score [11]	composite z-score [12]	z-score [13]	z-score [14]	z-score [15]	z-score [16]	z-score [17]	z-score [18]	z-score [19]	z-score [20]
Cc1nc2cc(Br)ccc2c(=O)o1	0.119	-1.66 (inactive)	-1.06 (inactive)	-0.464 (inactive)	-1.27 (inactive)	0.498	0.0319	0.842	0.642	0.113	0.776 (inactive)	0.442	0.252 (inactive)	0.0276 (inactive)	0.193 (inactive)	-0.509 (inactive)	0.472	0.288 (inactive)	-0.0246 (inactive)	0.256
CN(C)CCCCCCNC(=O)[C@@H]1C[C@@H]2C(=O)N[C@@H](Cc3ccccc3)C(=O)N2[C@@H]1c1ccc(O)cc1	0.484	-0.764 (inactive)	-0.0157 (inactive)	-0.528 (inactive)	-0.167 (inactive)	0.405	-0.025	0.641	1.37	2.19	-0.0959 (inactive)	0.378	1.85 (inactive)	0.596 (inactive)	2.42 (inactive)	0.228 (inactive)	0.594	-0.745 (inactive)	0.262 (inactive)	-0.632
COC(=O)[C@@]1(Cc2ccc(OC)cc2)[C@H]2c3cc(C(=O)N4CCCC4)n(CCN4CNCC4=O)c3C[C@H]2CN1C(=O)c1ccccc1	2.12	-0.508 (inactive)	-0.12 (inactive)	0.201 (inactive)	-0.0971 (inactive)	-0.002	1.59	0.294	0.0178	-1.14	-0.82 (inactive)	1.86	2.95 (inactive)	0.0621 (inactive)	0.775 (inactive)	0.838 (inactive)	0.287	0.468 (inactive)	-2.36 (inactive)	-4.44
COc1ccc(C#Cc2ccc3c(c2)[C@]2(C(=O)N3)[C@H](c3ccccc3OCCO)N3[C@H](c4ccccc4)[C@H](c4ccccc4)OC(=O)[C@H]3[C@@H]2C(=O)Nc2nc3ccccc3s2)cc1	0.469	-1.62 (inactive)	-0.726 (inactive)	-1.28 (inactive)	-1.38 (inactive)	1.09	1.06	0.0821	0.479	1.52	-0.89 (inactive)	1.78	1.35 (inactive)	1.67 (inactive)	1.46 (inactive)	0.457 (inactive)	-0.0333	-1.26 (inactive)	-0.977 (inactive)	-4.34
CC(C)C(O)C1C=CC2C(=O)N(c3ccccc3)C(=O)C2N1Nc1ccc([N+](=O)[O-])cc1 (stereo not given)	0.774	-0.208 (inactive)	0.21 (inactive)	-0.368 (inactive)	-0.343 (inactive)	0.122	0.726	0.0373	0.142	-0.688	-0.467 (inactive)	0.0045	11 (active)	1.48 (inactive)	0.928 (inactive)	0.779 (inactive)	-0.326	-0.59 (inactive)	-1.82 (inactive)	-1.23
CN1C(=O)C2C=CC(C(O)c3ccco3)N(Nc3ccccc3)C2C1=O (stereo not given)	0.148	1.11 (inactive)	-0.197 (inactive)	-0.133 (inactive)	0.0834 (inactive)	0.437	-0.0131	0.336	-0.59	0.59	-1.63 (inactive)	0.335	0.233 (inactive)	0.742 (inactive)	-0.283 (inactive)	1.34 (inactive)	-1.2	-1.76 (inactive)	-3.72 (inactive)	-2.54
O=C1O[C@H](c2ccccc2)[C@H](c2ccccc2)N2[C@H]1[C@@H](C(=O)N1CCCCCCC1)[C@]1(C(=O)Nc3ccc(C#CC4=CCCCC4)cc31)[C@H]2c1ccc(OCCO)cc1	1.79	-5.63 (inactive)	-0.761 (inactive)	0.182 (inactive)	-0.617 (inactive)	3.17	2.23	1.5	1.88	1.59	2.72 (inactive)	2.88	10.2 (active)	0.658 (inactive)	1.08 (inactive)	-1.25 (inactive)	2.85	-0.708 (inactive)	0.14 (inactive)	-2.05
COc1cc2c(cc1OC)CN(C(=O)[C@@H]1[C@H]3C(=O)O[C@H](c4ccccc4)[C@H](c4ccccc4)N3[C@H](c3ccc(O)cc3)[C@@]13C(=O)Nc1ccccc13)CC2	0.33	-4.24 (inactive)	-1.07 (inactive)	0.685 (inactive)	-0.0307 (inactive)	0.523	0.121	1.05	0.341	1.33	2.38 (inactive)	0.154	1.32 (inactive)	0.216 (inactive)	-0.287 (inactive)	-1.28 (inactive)	2.99	0.00476 (inactive)	-0.339 (inactive)	-0.19
